High-throughput results: PubChem BioAssay, Broad Institute
aSyn UTR inh: MLPCN primary screen, SNCA 5' untranslated region | alpha-synuclein 5'UTR reporter, inhibitor activity | inhibition, % (tested at 7.5 µM) | 0.82% of 300,000 active; in the data active = inhibition above about 60%; inconclusive = no clear call, values can overlap the other calls;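 note: H4 neuroglioblastoma cells stably carrying SNCA 5'UTR luciferase fusion; 0% = DMSO wells and 100% = positive control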
PAX8 reporter: lowers PAX8-driven luciferase in RMG-I cells. RMG-I TPO-luciferase reporter, SteadyGlo, 24 h. inhibition, % at 12.6 µM. 1.2% of 360,000 active;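 active = mean replicate inhibition at least 60% with every replicate also reaching 60%; inconclusive = only one of the two criteria is met; inactive = mean below 60% and not all replicates reaching 60%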;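 note: luciferase light reporting Pax8 driven TPO promoter activity; plate controls were median of neutral control wells for no effect and mitoxantrone controls for full effect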
TRPM1 prom inh: reduces MITF-dependent TRPM1 promoter luciferase signal | SK-MEL-5 TRPM1 promoter luciferase, 24 h | inhibition, % at 12.5 µM | 0.83% of 330,000 active | AID 488899;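 active = mean inhibition across replicates of 60% or more, whatever share of single replicates reaches that level; inconclusive = some that reach 60%, reason not given; inactive = mean inhibition across replicates below 60%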
Shn3 3UTR inh: inhibitors of Schnurri-3 3'UTR reporter in osteoblasts; Clone20 osteoblast Shn3 3'UTR firefly luciferase, 24 h; AID 588674; 0.52% of 360,000 active; inhibition, % at 12.5 µM;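 active = mean inhibition of at least 75% with every replicate also reaching 75%; inconclusive = mean inhibition at least 75% but some replicate below; inactive = mean inhibition below 75%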;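 note: 0% = median of neutral control wells and 100% = pilot-screen positive control compound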
LMP1 NFkB inh: reduces LMP1-driven NF-kappaB luciferase signal; 0.69% of 350,000 active; inhibition, % at 12.5 µM; AID 504558; LMP1-induced NF-kappaB luciferase reporter cells, luminescence; in the data active = inhibition above about 41%; inconclusive = no clear call, values can overlap the other calls;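 note: 0% = neutral control wells and 100% = reference inhibitor control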
Starred values were filed as active, the others as inactive; ? = inconclusive; / = no result shown; ! = not confirmed by another sample. Only some compounds are listed: those with a hit (about 2.1% of all), similar ones and a draw of the others.

SMILES | aSyn UTR inh | PAX8 reporter | TRPM1 prom inh | Shn3 3UTR inh | LMP1 NFkB inh
C#CCn1c(=O)c2c(ncn2C)n(C)c1=O | 1 | -5 | 3 | 9 | 44*
CC(C)[C@H](NC(=O)OCc1ccccc1)C(=O)OCC(=O)N1C(C)CCCC1C (stereo partly drawn) | / | / | -10 | 3 | -7
NNC(=O)CSc1cccc2cccnc12 | 2 | 6 | -1 | -7 | -3
COc1cccc(N2CCN(c3nc(-c4ccccc4C)cc(=O)[nH]3)CC2)c1 | 24 | 70* | -3 | -85 | -42
COc1ccc(C)c2sc(N(CCN(C)C)C(=O)/C=C/c3cccs3)nc12 | 20 | 27 | 88* | -16 | 0
Cn1nnnc1SCc1nc2scc(-c3ccc(Cl)cc3)c2c(=O)[nH]1 | 20 | -1 | 6 | 30 | 1
Clc1ccccc1/C=C/c1nc(-c2ccccn2)no1 | 104* | 45 | ? | / | 73*
Cc1cnc(NC(=O)c2ccc(F)c(S(=O)(=O)N3CCOCC3)c2)s1 | / | -15 | -22 | -13 | 1
Cc1ccc(S(=O)(=O)N(C)C[C@H]2Oc3cc(C4=CCCC4)ccc3S(=O)(=O)N([C@H](C)CO)C[C@@H]2C)cc1 | / | 58 | / | / | /
CC(=O)Nc1ccc(-c2cn3cc(C)ccc3n2)cc1 | 11 | -46 | -17 | -14 | -7
CC1=C([N+](=O)[O-])C(c2ccccc2)C2=C(N1)c1ccccc1C2=O (stereo not drawn) | 113* | / | 26 | 14 | 13
Cc1noc(C)c1S(=O)(=O)Nc1ccc2c(c1)C(=O)N([C@H](C)CO)C[C@@H](C)[C@H](CN(C)C(=O)Nc1ccc(C(F)(F)F)cc1)OCCCC[C@@H](C)O2 | / | 87* | / | / | /
CCc1nnc(N/N=C/c2cc(Br)c(O)cc2O)n1N | 25 | 4 | 11 | -3 | 0
CCN1[C@@H]2c3ccc(/C=C/c4ccccc4)c(=O)n3C[C@@H]2[C@@H](CO)[C@@H]1C(=O)Nc1nccs1 | / | 13 | / | / | /
O=c1c(Cl)c(N2CCCCC2)cnn1-c1nc2ccccc2[nH]1 | 93* | / | 64* | 44 | 78*
CCOC(=O)c1ccc(NC(=O)Oc2ccccc2)cc1 | -66 | / | 4 | 4 | -4
CCCC(CCC(=O)NC1CCCCC1)C(=O)O (stereo not drawn) | -5 | 3 | 1 | -6 | 0
Cc1ccc(NC2=CC(=O)C(=O)c3ccccc32)cc1 | 103* | 9 | 95* | 5 | -17
COc1ccc(/C=N/NC(=S)Nc2cccc(C(=O)O)c2)cc1 | 30 | -2 | 10 | 7 | 25
CC(CCc1ccccc1)NCC(O)c1ccc(O)c(C(N)=O)c1 (stereo not drawn) | 17 | -11 | 5 | 4 | 4
COc1ccc(-c2cc(C(F)(F)F)nc(S(C)(=O)=O)n2)cc1 | -103 | / | 61* | 95* | 7
CC(C)CC#Cc1ccc2c(c1)O[C@H](CN(C)Cc1ccc(F)cc1)[C@H](C)CN([C@H](C)CO)S2(=O)=O | / | 76* | / | / | /
Cc1ccccc1N(Cc1cc(=O)[nH]c2ccccc12)C(=O)CCl | -38 | 83* | 54 | 12 | 8
COc1ccc(CC(C)NCC(O)c2ccc(O)c(NC=O)c2)cc1 (stereo not drawn) | / | 11 | -3 | -25 | 61*!
CCOC(=O)C1=NN(C(C)=O)C2(CC(=O)N(c3cc(C)cc(C)c3)C2=O)C1 (stereo not drawn) | 5 | 7 | -13 | 2 | 1
SMILES | aSyn UTR inh | PAX8 reporter | TRPM1 prom inh | Shn3 3UTR inh | LMP1 NFkB inh
CCNC(=O)Cc1ccc(NS(=O)(=O)c2ccc(F)cc2)cc1 | 8 | / | 1 | 7 | -11
COc1ccc(NC(=O)C(=O)N/N=C\c2ccc(CNC(=O)C(=O)Nc3ccc(C)c(C)c3)o2)c(OC)c1 | 88* | / | / | / | /
c1ccc2[nH]c(-c3ccc4c(c3)OCO4)nc2c1 | 79* | -104 | / | -51 | /
O=C(Nc1ccon1)c1cc2ccccc2oc1=O | -34 | / | -20 | -1 | 8
CCCC(=O)N1CCN(c2ccc(NC(=O)c3ccc([N+](=O)[O-])o3)cc2Cl)CC1 | -118 | 104* | 91* | 96* | -29
COc1cc(NC(=O)c2ccccn2)cc(OC)c1OC | -8 | -9 | 14 | 12 | 5
CC(C)(C)c1ccc(Cn2c(=O)cnc3ccccc32)cc1 | -37 | 27 | 49 | 81 | 63*
COC(=O)C1CCCCN1C(=O)c1cccc(OC2CCN(C(=O)C3CC3)CC2)c1 (stereo not drawn) | -9 | -13 | 14 | -4 | -1
Cc1ccc2cc(C3CC(c4ccco4)=NN3C(=O)CCC(=O)O)c(Cl)nc2c1 (stereo not drawn) | 5 | 2 | -7 | -8 | 8
CCN1CCN(c2ccc(NC(=O)c3ccccc3F)cc2Cl)CC1 | -136 | -154 | -46 | -69 | -15
COC(=O)CSc1nc(SCc2ccc(C)cc2)nc2c1CCCC2 | -14 | / | 18 | 8 | -1
Cc1nn2c(=O)cc(CSc3ccccc3NC(=O)c3ccccc3F)nc2s1 | -23 | -7 | -20 | -14 | 2
C[C@@H]1CN([C@@H](C)CO)C(=O)Cc2cc(NC(=O)CCCCCC(=O)Nc3ccccc3N)ccc2O[C@@H]1CN(C)CC1CCCCC1 | / | 24 | / | / | /
O=C(N/N=C/c1cc2c3c(c1O)CCCN3CCC2)c1ccccc1O | 104* | 62* | 49 | 82 | 65*
C[C@H](CO)N1C[C@H](C)[C@@H](CN(C)Cc2ccccc2)Oc2ccc(NC(=O)Nc3ccc(C(F)(F)F)cc3)cc2CC1=O | / | 96* | / | / | /
CN1C/C(=C/c2ccccc2[N+](=O)[O-])C(=O)/C(=C\c2ccccc2[N+](=O)[O-])C1 | / | / | 62* | -7 | -50
C[C@@H]1CN([C@H](C)CO)C(=O)c2cc(NS(=O)(=O)c3ccc(F)cc3)ccc2O[C@@H](C)CCCCO[C@@H]1CN(C)CC1CCCCC1 | / | 101* | / | / | /
CCOc1ccc(NC(=O)Nc2cccc(C(=O)O)c2)cc1 | 108* | 99* | 94* | 79 | 81*
CC1=NNC(=O)/C1=C\c1cn(-c2ccccc2)nc1-c1ccc(Cl)cc1 | 98* | / | -19 | 24 | -79
CCOC(=O)c1sc(NC(=O)CNCc2ccccn2)c(C(=O)OCC)c1C | ? | 39 | 17 | 48 | 44*
Cc1ccc(S(=O)(=O)Nc2ccc3c(c2)C(=O)N([C@H](C)CO)C[C@H](C)[C@@H](CN(C)C(=O)Nc2cccc4ccccc24)OCCCC[C@H](C)O3)cc1 | / | 15 | / | / | /
CCOc1ccc(-c2nc(CSCC(=O)NCc3ccco3)c(C)o2)cc1 | 46 | / | 25 | 51 | 60*
CN1CCN(C(=O)C[C@@H]2CC[C@H]3[C@@H](COC[C@H](O)CN3C(=O)Cc3ccccc3)O2)CC1 | / | 1 | / | / | /
Cc1ccc(C2=NOC(=O)/C2=C\C=C\c2ccccc2)cc1 | 16 | 19 | 96* | 95* | 13
Cc1c(NC(=S)NC(=O)C(C)(C)C)c(=O)n(-c2ccccc2)n1C | 18 | -16 | -2 | -12 | 3
CCOc1ccc(N2C(=O)CC(Sc3nc(C)cc(C)n3)C2=O)cc1 (stereo not drawn) | 11 | / | 4 | -2 | 1
C[C@@H]1CCCCO[C@@H](CN(C)C(=O)C2CCCCC2)[C@H](C)CN([C@@H](C)CO)C(=O)c2cc(NS(=O)(=O)c3ccc(Cl)cc3)ccc2O1 | / | 81* | / | / | /
CC1=C(C(=O)Nc2cccc(C(=O)NC(C)c3ccccc3)c2)SCCO1 (stereo not drawn) | 13 | -15 | 5 | 16 | -3
Cc1ccc2c(c1C)-c1c(ccc(C)c1C)C(=O)C2=O | / | 93* | 108* | 54 | 0
CCS(=O)(=O)N1Cc2cc(C(=O)N(C)C)nc(-c3cccc(-c4ccc(F)cc4)c3)c2[C@@H]1CCO | / | 11 | / | / | /
